Assay outcomes: PubChem BioAssay, National Center for Advancing Translational Sciences (NCATS)
Sampled rows, rich in hits. Any-hit rate of the full collection: about 3.8%.
CBFb-RUNX1 inh = CBF-beta/RUNX1 interaction disruption. Q01196+Q13951. AlphaScreen CBFb-His/RUNX1-biotin binding, biochemical. Potency, µM (doses to about 59.8 µM), without a hit: at the highest dose activity, negative = inhibition, usual class: inhibitors. 230,000 tested, under 10 active; further: % of control where 0% means no effect
Target sequence (Q01196 whole entry, looked up): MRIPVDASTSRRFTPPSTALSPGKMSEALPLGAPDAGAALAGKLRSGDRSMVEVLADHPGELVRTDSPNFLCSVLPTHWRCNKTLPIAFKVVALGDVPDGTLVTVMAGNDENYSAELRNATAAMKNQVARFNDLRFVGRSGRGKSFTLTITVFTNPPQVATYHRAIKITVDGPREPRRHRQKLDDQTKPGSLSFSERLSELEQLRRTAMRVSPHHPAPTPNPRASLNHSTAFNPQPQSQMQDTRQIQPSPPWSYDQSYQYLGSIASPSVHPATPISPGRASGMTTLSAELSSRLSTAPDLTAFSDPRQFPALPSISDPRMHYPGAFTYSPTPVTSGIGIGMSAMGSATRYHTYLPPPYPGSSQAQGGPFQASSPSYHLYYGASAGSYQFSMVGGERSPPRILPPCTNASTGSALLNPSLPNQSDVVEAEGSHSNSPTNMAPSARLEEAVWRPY
Target sequence (Q13951 whole entry, looked up): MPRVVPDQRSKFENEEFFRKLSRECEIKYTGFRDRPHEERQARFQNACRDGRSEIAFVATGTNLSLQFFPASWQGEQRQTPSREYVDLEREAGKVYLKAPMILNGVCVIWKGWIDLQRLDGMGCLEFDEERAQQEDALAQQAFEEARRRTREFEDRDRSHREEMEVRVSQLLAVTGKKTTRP
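CBF-beta (His) and RUNX1 (biotin), 30 nM each; 20 min preassociation; + compound, 15 min; + beads 50 ng each (Ni, streptavidin), 90 min; RT; AlphaScreen read.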
KCNH2 3.1 block = KCNH2 3.1 (human) potassium channel inhibition; U2OS KCNH2 3.1, thallium flux FluxOr; active compounds read low; activity change, % (tested at about 1.8 µM); 0.95% of 340,000 active;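 active means maximum activity change below -70%; inconclusive means maximum activity change from -70% to -50%; inactive means maximum activity change above -50%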;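 further: thallium influx rate constant from kinetic fluorescence after stimulation buffer; on the % scale 0 is the no-effect control and ±100 the full control effect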
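We transduce U2OS cells with the mutant 3.1 virus, culture them overnight, load FluxOr with Red40 quencher for 45 min, then add stimulation buffer and read kinetically for 2 min to derive a normalized rate constant.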
PLK1 PBD block = PLK1 (human) polo-box domain binding inhibition; Plk1 PBD binding of FITC phosphopeptide, fluorescence polarization; Potency, µM, for the others: max response, negative = inhibition, usual class: inhibitors; 2.8% of 360,000 active; AID 720504; further: potency means the concentration at half of the fitted maximal effect; series mostly up to about 57 µM; on the % scale 0 is the no-effect control and ±100 the full control effect; nearly all actives have a fitted effect of over 65% in size
VDR inhibitor = blocks the human vitamin D receptor; P11473; VDR-SRC2-3 peptide fluorescence polarization, 2 h; Potency, µM, without a hit: max response, negative = inhibition, usual class: inhibitors; 0.93% of 400,000 active; further: potency means the concentration at half of the fitted maximal effect; on the % scale 0 is the no-effect control and ±100 the full control effect
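Measured by FP: displacement of SRC2-3 coactivator peptide from VDR by library compounds, following a two-hour ambient incubation.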
hERG WT inh = inhibitors of human wildtype KCNH2 potassium channel; activity change, % at 1.84 µM; 0.37% of 340,000 active; AID 720551; Q12809; U2OS, BacMam KCNH2, thallium flux FluxOr; active compounds read low;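 active means maximum activity change below -70%; inconclusive means maximum activity change between -70% and -50%; inactive means maximum activity change above -50%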; further: on the % scale 0 is the no-effect control and ±100 the full control effect
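U2OS cells transduced with wild-type KCNH2 virus are loaded with FluxOr dye for 45 min, and thallium flux is measured in kinetic reads before and after stimulation buffer. Rate constants are normalized to DMSO controls.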
MBNL1 CUG block = inhibitors of human MBNL1 binding to CUG repeat RNA; Q9NR56; TR-FRET MBNL1-His/biotin-(CUG)12 binding, 665/545 ratio; Potency, µM (titrated, usually from 57.5 µM), for inactives: top-dose activity change, negative = inhibition, most hits filed as inhibitors; 0.036% of 280,000 active; AID 2675; active means well fitted inhibition curve with a large enough effect in the signal ratio, with a control signal flat, not every such curve was filed as active; inconclusive means small, poorly fitted or top-dose-only effect, or effect the other way, or a change in a side signal; inactive means no such curve, though single readings can be large or run the other way; the % refers to the signal ratio; further: potency means the concentration at half of the fitted maximal effect; on the % scale 0 is the no-effect control and ±100 the full control effect
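Inhibition of protein-RNA binding appears as loss of TR-FRET between terbium anti-His antibody on MBNL1-His and streptavidin-XL665 on biotin-(CUG)12. Activity is normalized to buffer-only and uninhibited-complex controls.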
* marks the source's active call; other numbers are inactive results; ? = inconclusive; / = no result given. Unless noted, the call rests on the fitted dose curve; in most records, active means well fitted curve in the direction sought with a large enough effect; inconclusive means small, poorly fitted or top-dose-only effect, or another doubt; inactive means no such curve, though single readings can be large; an effect the other way counts as inactive or inconclusive.

SMILES	CBFb-RUNX1 inh	KCNH2 3.1 block	PLK1 PBD block	VDR inhibitor	hERG WT inh	MBNL1 CUG block
NC(=O)c1c(NC(=S)Nc2ccccc2)sc2c1CCCC2	6%	32	6.7µM*	?	-7	25%
CCN1C(=O)c2cccc3c(Cl)ccc(c23)C1=O	-1%	7	-11%	-9%	7	19%
COc1ccc2cc(CCNC(=O)c3cc4ccccc4o3)c(=O)[nH]c2c1	/	-4	5%	-8%	-80*	?
O=C(CCn1c(=O)c2cccn2c2cccnc21)NCc1cccc(Br)c1	/	/	/	11%	/	/
N#C/C(=C\c1ccccc1Br)C(=O)NC1CC1	/	-195*	-18%	?	0	-7%
Cc1cccc(-n2c(O)c(C=Nc3ccccc3)c3ccccc3c2=O)n1	-8%	-10	24µM*	32µM*	-12	?
O=S(=O)(Nc1nc2ccccc2nc1N1CCc2ccccc2C1)c1ccc(Br)cc1	-10%	4	?	-6%	0	/
CCOc1ccccc1CNC(=O)c1oc2c(c1C)-c1nn(Cc3cccc(Cl)c3)cc1CC2	/	/	/	2%	/	/
CC1CC=CC2C1C(=O)N(Cc1ccccc1)C2c1ccc(Br)cc1F (centres undefined)	12%	/	/	-26%	/	/
O=C(SCc1c(O)c2ccccc2oc1=O)c1ccccc1	/	4	13µM*	/	12	/
Cc1cccc(CN2C(=O)NC(c3ccccc3)(c3ccccc3)C2=O)c1	/	-89*	-24%	-3%	4	-7%
Cc1ccc(/C=N/NC(=O)c2ccc(-c3ccccc3)cc2)o1	/	-12	-6%	-13%	4	11%
CCOC(=O)C1(C)NC(c2ccccc2F)C2C(=O)N(c3cccc(C(C)=O)c3)C(=O)C21 (centres undefined)	-3%	11	3.8µM*	25µM*	-8	5%
COc1cc(C(=O)Oc2ccc(Br)cc2C(=S)N2CCOCC2)cc(OC)c1OC	/	2	17µM*	?	4	-1%
CCCN1CNc2c(c(=O)[nH]c(=S)n2CCc2c(OC)cccc2OC)C1	/	/	/	-17%	/	/
COc1cccc2cc(-c3nc4ccccc4o3)c(=O)oc12	3%	8	?	11%	6	?
CCCS(=O)(=O)Nc1ccc(N2CCCCC2)c(S(=O)(=O)Nc2ccccc2OC)c1	/	-10	24µM*	-21%	-3	/
Cc1ccccc1CN(C)CC(=O)Nc1cccc(S(=O)(=O)N(C)c2ccccc2)c1	-2%	-2	27µM*	-26%	-10	-2%
N#CC1=C(S)N(c2ccc(F)cc2)C(c2cccs2)NC1=O (centres undefined)	-6%	-2	-16%	?	-8	-1%
O=C(O)C(c1ccccc1)N1C(=O)/C(=C/c2cccs2)SC1=S (centres undefined)	-29%	15	?	-16%	12	4%
COc1ccc([N+](=O)[O-])c(C=CC(=O)c2ccccn2)c1	/	2	-17%	/	-8	/
C=CCc1ccc(OCC(O)CN2CCN(Cc3ccc(Cl)cc3)CC2)c(OC)c1 (centres undefined)	-1%	-83*	-7%	-14%	-50	-26%
O=C(NC1CC2CCC(C1)N2Cc1ccccc1)c1cccc(F)c1 (centres undefined)	/	-2	-14%	-4%	21	-2%
Cc1cccc(NC(=O)C2CCN(c3ncnc4c3nc3n4CCCCC3)CC2)n1	/	2	27µM*	-24%	14	-4%
COc1ccc(NC(=S)N2CCC(c3ccc(C)cc3)C2)cc1 (centres undefined)	/	1	-4%	2%	-3	-5%
C#CCOc1c(Br)cc(/C=C2/C(=O)ON=C2C)cc1OC	/	-10	2.7µM*	?	-5	13%
CC(C)(c1ccccc1)c1ccc(OCC(O)CN2CCCC2)cc1 (centres undefined)	/	-27	0%	14%	22	0%
